{
  "source": "PubChem BioAssay AID2275",
  "about": "(Broad Institute, 2010)",
  "note": "Hit rate of the full screen: of about 30,000 compounds, about 190 (0.63%) were called active. Cut-off read from the data, not from the text of the source: active = viability loss activity score above about 50%; inconclusive = no clear call, values can overlap the other calls; inactive = below about 35%. The list comes from a sample in which actives are over-represented; it also holds similar structures and randomly drawn compounds.",
  "data": [
    {"experiment": "BJeLR cell viability loss, primary screen, luminescence, CellTiterGlo ATP (AID 2275);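 note: higher score means fewer live cells and less ATP luminescence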", "conditions": "BJeLR fibroblasts viability, 48 h, hits give high values, HRASV12, hTERT and SV40 LT/ST transformed, concentration not given here", "values": [
      {"smiles": "CCc1ccc(/C=C2\\Cc3ccccc3C2=O)cc1", "viability loss activity score": "4.71% (inactive)"},
      {"smiles": "CC(=O)OCCn1c(=O)c2ccccc2c2ccccc2c1=O", "viability loss activity score": "0.959% (inactive)"},
      {"smiles": "CC(C)(C)C1=CC(=Nc2ccccc2N)C=C(C(C)(C)C)C1O", "note": "(centres undefined)", "viability loss activity score": "-0.524% (inactive)"},
      {"smiles": "CC1=C(C(=O)Nc2ccccc2Br)C2(CCCCC2)OC1=O", "viability loss activity score": "-3.85% (inactive)"},
      {"smiles": "Cc1ccc2c(c1)N(CCC(=O)NC1CCC(C)CC1)C(=O)CO2", "note": "(centres undefined)", "viability loss activity score": "-1.39% (inactive)"},
      {"smiles": "C[C@H]1O[C@@H](O[C@H]2[C@@H](O)C[C@H](O[C@H]3[C@@H](O)C[C@H](O[C@H]4CC[C@]5(C)C6C[C@@H](O)[C@]7(C)[C@@H](C8=CC(=O)OC8)CC[C@]7(O)C6CC[C@@H]5C4)O[C@@H]3C)O[C@@H]2C)C[C@H](O)[C@@H]1O", "note": "(some centres undefined)", "viability loss activity score": "129% (active)"},
      {"smiles": "CCC1CCCCN1C(=O)c1ccc(F)cc1", "note": "(centres undefined)", "viability loss activity score": "5.08% (inactive)"},
      {"smiles": "COc1ccc(NC(=O)Nc2cccc3c2O[C@@H](CN(C)C(=O)NC(C)C)[C@H](C)CN([C@H](C)CO)C3=O)cc1", "viability loss activity score": "-0.272% (inactive)"},
      {"smiles": "CC(C)N(Cc1nc(-c2ccccc2)no1)C(=O)CCc1ccccc1", "viability loss activity score": "-7.42% (inactive)"},
      {"smiles": "CN(Cc1ccccc1)C(=O)c1cc(-c2ccc(Cl)cc2)on1", "viability loss activity score": "3.08% (inactive)"},
      {"smiles": "CN1c2ccccc2C(C)(C)C12Cc1cc(NS(=O)(=O)c3ccc(Cl)cc3)ccc1O2", "note": "(centres undefined)", "viability loss activity score": "0.312% (inactive)"},
      {"smiles": "C=CC1(C)C=C2CCC3C(C)(C)C(O[C@@H]4O[C@@H](CO)[C@H](O)[C@H]4O)CCC3(C)C2CC1O[C@@H]1O[C@H](C)[C@@H](OC)[C@H](O)[C@H]1O", "note": "(some centres undefined)", "viability loss activity score": "-5.62% (inactive)"},
      {"smiles": "O=C(Nc1ccncc1)c1cccc(COc2ccc3ccccc3c2)c1", "viability loss activity score": "12.1% (inactive)"},
      {"smiles": "CC(c1ccccc1)N1C(=O)c2ccccc2C1Nc1ccc(F)cc1", "note": "(centres undefined)", "viability loss activity score": "-2.92% (inactive)"},
      {"smiles": "Cc1nnn(C23CC4CC(CC(CC(=O)Nc5ccc(Cl)cc5)(C4)C2)C3)n1", "viability loss activity score": "-2.2% (inactive)"},
      {"smiles": "C/C=C(/C)C(=O)O[C@H]1CC(C)(C)C[C@H]2C3=CCC4[C@@]5(C)CC[C@H](O[C@@H]6O[C@H](C(=O)O)[C@@H](O[C@@H]7O[C@H](CO)[C@H](O)[C@H](O)[C@H]7O[C@@H]7O[C@H](CO)[C@@H](O)[C@H](O)[C@H]7O)[C@H](O)[C@H]6O[C@@H]6O[C@@H](C)[C@H](O)[C@@H](O)[C@H]6O)C(C)(C)C5CC[C@@]4(C)[C@]3(C)[C@@H](O)[C@@H](O)[C@@]12CO", "note": "(some centres undefined)", "viability loss activity score": "104% (active)"},
      {"smiles": "CS(=O)(=O)c1sc(C(=O)Nc2ccccc2Cl)c2c1C=CCC2", "viability loss activity score": "-1.24% (inactive)"},
      {"smiles": "Cc1ccc(NC(=S)Nc2ccc(C)cc2)cc1", "viability loss activity score": "2.21% (inactive)"},
      {"smiles": "COCc1cc(C)nc2sc(C(N)=O)c(N)c12", "viability loss activity score": "6.31% (inactive)"},
      {"smiles": "CC1OC(OC2C(OC3C(O[C@H]4CC[C@@]5(C)C(CC[C@]6(C)C5CC=C5[C@@H]7CC(C)(C)C[C@@H](O)[C@]7(C)CC[C@]56C)C4(C)C)OC(C(=O)O)C(O)C3O)OC(CO)C(O)C2O)C(O)C(O)C1O", "note": "(some centres undefined)", "viability loss activity score": "2.12% (inactive)"},
      {"smiles": "COc1ccc2[nH]c3c(=O)n(Cc4ccc(C(=O)NCc5cccnc5)cc4)c(=S)[nH]c3c2c1", "viability loss activity score": "2.75% (inactive)"},
      {"smiles": "COc1ccc(C(=O)OC2=C(c3ccccc3)C(=O)c3ccccc3C2=O)cc1", "viability loss activity score": "-6.2% (inactive)"},
      {"smiles": "C[C@@H]1CN([C@H](C)CO)C(=O)c2cc(NS(C)(=O)=O)ccc2O[C@H]1CN(C)C(=O)Nc1cccc2ccccc12", "viability loss activity score": "-0.115% (inactive)"},
      {"smiles": "CCCC(=O)N1CCC(c2c[nH]c3ccccc23)(c2c[nH]c3ccccc23)CC1", "viability loss activity score": "5.31% (inactive)"},
      {"smiles": "C=CC[C@H]1Cc2ccccc2[C@H](CC=C)N1", "viability loss activity score": "5.12% (inactive)"},
      {"smiles": "Cc1ccc(S(=O)(=O)N(CC(=O)Nc2ccc3c(c2)OCCO3)C2CCCCC2)cc1", "viability loss activity score": "-4.45% (inactive)"},
      {"smiles": "CC1(C)CC[C@]2(C(=O)O)CC[C@]3(C)C(=CCC4[C@@]5(C)CC[C@H](OC6O[C@H](CO)[C@@H](O)[C@H](O[C@@H]7O[C@H](CO)[C@@H](O)[C@H](O)[C@H]7O)[C@H]6O)C(C)(C)C5CC[C@]43C)[C@@H]2C1", "note": "(some centres undefined)", "viability loss activity score": "17.9% (inactive)"},
      {"smiles": "CCN(C(=O)c1coc(=O)c2ccccc12)c1cccc(C(F)(F)F)c1", "viability loss activity score": "0.65% (inactive)"},
      {"smiles": "C[C@H](CO)N1C[C@H](C)[C@H](CN(C)S(=O)(=O)c2cccs2)Oc2c(NC(=O)Nc3ccc4c(c3)OCO4)cccc2C1=O", "viability loss activity score": "1.64% (inactive)"},
      {"smiles": "CCN(C(=O)CSc1nc2ccccc2c2nc3ccccc3n12)c1cccc(C)c1", "viability loss activity score": "0.323% (inactive)"},
      {"smiles": "Cc1cc(-c2nc(C)c(-c3nnc(SCC(=O)Nc4ccccc4)n3C)s2)no1", "viability loss activity score": "-2.45% (inactive)"},
      {"smiles": "CCCCN(Cc1ccccc1)S(=O)(=O)c1ccc2c(c1)oc(=O)n2CC(=O)OCC", "viability loss activity score": "-1.44% (inactive)"},
      {"smiles": "CC[C@]1(O)C[C@@H]2CN(CCc3c([nH]c4ccccc34)[C@@](C(=O)OC)(c3cc4c(cc3OC)N(C)[C@H]3[C@@](O)(C(=O)OC)[C@H](OC(C)=O)[C@]5(CC)C=CCN6CC[C@]43[C@@H]65)C2)C1", "viability loss activity score": "64.7% (active)"},
      {"smiles": "CCOC(=O)CCN1N=C(c2ccc(CC)cc2)CCC1=O", "viability loss activity score": "-3.96% (inactive)"},
      {"smiles": "O=C(CCSc1nc(-c2ccco2)cc(C(F)(F)F)n1)N1CCCCC1", "viability loss activity score": "-3.03% (inactive)"},
      {"smiles": "Cc1ccc(S(=O)(=O)c2no[n+]([O-])c2S(=O)(=O)c2ccc(C)cc2)cc1", "viability loss activity score": "62% (active)"},
      {"smiles": "Cc1ccc2nc(-c3ccc(NC(=O)C4CCC4)cc3)sc2c1", "viability loss activity score": "-1.59% (inactive)"},
      {"smiles": "O=C(Nc1cccnc1)c1cc2c(s1)-c1ccccc1CC2", "viability loss activity score": "2.6% (inactive)"},
      {"smiles": "COc1ccc2c(c1)-c1c(ssc1=S)C(C)(C)N2C(C)=O", "viability loss activity score": "12.8% (inactive)"},
      {"smiles": "O=C(NCCc1ccccc1)c1ccc(NC2=NC3CS(=O)(=O)CC3S2)cc1", "note": "(centres undefined)", "viability loss activity score": "2.13% (inactive)"},
      {"smiles": "Cc1ccc(OCC(=O)Nc2ccc(-c3nn4c(C)nnc4s3)cc2)cc1", "viability loss activity score": "-1.91% (inactive)"},
      {"smiles": "CSc1cccc(NC(=O)CSc2nncn3c2cc2sccc23)c1", "viability loss activity score": "-1.6% (inactive)"},
      {"smiles": "CC1(C)Cc2c(cnn2-c2ccc(F)cc2)-c2nc3ccccc3nc21", "viability loss activity score": "-0.68% (inactive)"},
      {"smiles": "Cc1ccc(CNC(=O)CCC(=O)Nc2ccc3nc(N4CCCCC4)cc(C)c3c2)cc1", "viability loss activity score": "0.494% (inactive)"}
    ]}
  ]
}
